Test results: PubChem BioAssay (NCI)
The panel holds about 79,000 compounds, 15% with a hit somewhere; the sample as a whole holds those more often. Values without a mark were called inactive. Active and inactive are the calls of the source. No stated cut-off is given here; in the data, active means growth inhibition above about 70%; inactive means the rest.

Assay: NCI Yeast Anticancer Drug Screen. Data for the rad50 strain (AID 155);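 further: 0% = growth of vehicle-only cultures of the same strain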
Settings: S. cerevisiae rad50 strain growth inhibition; at 5.0 µM (retest, dose inferred, filed as 0.5); active compounds read high
Method in brief: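 Genetically altered yeast (DNA repair pathway); compound treatment; growth inhibition vs vehicle ctrl.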

Structure (SMILES) | growth inhibition
O=[N+]([O-])c1cccc(S(=O)(=O)N/N=C/c2cc(I)cc([N+](=O)[O-])c2O)c1 | 5%
COc1cc(N=Nc2cccc(S(N)(=O)=O)c2)c2ccccc2c1N | -6%
O=S(=O)(c1ccc(O)cc1)c1ccc(Cl)cc1 | -8%
C[N+](C)=c1ccc2nc3c(cc(NCCCNc4cc5oc6cc(=[N+](C)C)ccc-6nc5c5ccccc45)c4ccccc43)oc-2c1 | -28%
CC(C)(C)C(=O)/C=C/c1ccc2ccccc2n1 | -135%
CSc1ccc(/C=N/NC(N)=S)cc1 | -150%
CN(C)c1ccc(/C=C(\C#N)c2c(F)cccc2F)cc1 | 4%
O=C(/C=C\c1ccccc1)N1c2ccccc2CC1c1c[nH]c2ccccc12 (stereo not given) | -10%
COc1cccc(C2c3cc4c(cc3OC(Nc3ccccc3)C2C)OCO4)c1O (stereo not given) | -8%
CC(/C=C/c1cccs1)=N\C(=S)NC(N)=S | -1%
C=C1C(=O)O[C@H]2[C@H](OC(C)=O)[C@@H](C)CCC/C(C)=C/CC[C@@]3(C)O[C@@H]3C[C@@H]12 | 14%
CC(=O)O/C=C\COC(C)=O | 4%
Cn1cc(NC(=O)c2cc(NC(=O)CCCCCCCCC(=O)Nc3cc(C(=O)Nc4cc(C(=O)NCCC(N)N)n(C)c4)n(C)c3)cn2C)cc1C(=O)NCCC(=N)N | 83% (active)
CCCCCCCNCCCCCC | 64%
Cc1ccc(S(=O)(=O)N(c2ccccc2-c2ccccc2)C(C)C(=O)O)cc1 (stereo not given) | 2%
